Measurements from PubChem BioAssay (NCI).
About 79,000 compounds went through this panel and 15% of them were active in at least one assay; those are over-represented in the sample as a whole. Unmarked numbers belong to inactive results. The source made the active and inactive calls. Cut-off read from the data, not from the text of the source: active = growth inhibition above about 70%; inactive = the rest.

How the values were obtained:
[1] = NCI Yeast Anticancer Drug Screen. Data for the rad50 strain (AID 155);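 note: 0% = growth of vehicle-only cultures of the same strain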; conditions: S. cerevisiae rad50 strain growth inhibition; at 50.0 µM; hits give high values
In short: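 A DNA repair-deficient yeast mutant serves as the test organism; compound-induced growth inhibition is calculated against vehicle-treated cells.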

[2] = NCI Yeast Anticancer Drug Screen. Data for the mec2-1 strain (AID 157); conditions: S. cerevisiae mec2-1 strain, at 50.0 µM, hits give high values
In short: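 Each compound was tested on mec2-1 yeast, a strain altered in DNA damage repair or cell cycle control. Growth inhibition is reported relative to vehicle.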

[3] = NCI Yeast Anticancer Drug Screen. Data for the sgs1 mgt1 strain (AID 161);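 note: 0% = growth of cultures given vehicle only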; conditions: S. cerevisiae sgs1 mgt1 strain, at 50.0 µM, hits give high values
In short: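 Test agents were incubated with a DNA-repair-mutant yeast strain. Growth was then read and compared against vehicle-treated controls.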

[4] = NCI Yeast Anticancer Drug Screen. Data for the cln2 rad14 strain (AID 165);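 note: 0% = growth equal to vehicle treated cultures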; conditions: S. cerevisiae cln2 rad14 strain, at 50.0 µM, hits give high values
In short: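 Test compounds were added to cln2 rad14 yeast cultures; inhibition of growth was then determined by comparison with vehicle treatment.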

[5] = NCI Yeast Anticancer Drug Screen. Data for the bub3 strain (AID 167); conditions: S. cerevisiae bub3 mutant strain, at 50.0 µM, hits give high values
In short: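 Inhibition values come from growth of compound-treated mutant yeast normalised to vehicle-treated controls.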

[6] = NCI Yeast Anticancer Drug Screen. Data for the mlh1 rad18 strain (AID 175); conditions: S. cerevisiae mlh1 rad18 strain growth inhibition; at 50.0 µM; hits give high values
In short: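 Inhibition values reflect reduced growth of mutant yeast versus vehicle-treated controls following compound exposure; the mutations affect DNA damage repair.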

## CCOC(=O)/C(=C\n1c(=S)[nH]c2cc(C)ccc21)C(=O)c1ccccc1
[1]
  growth inhibition: -41.2%
[2]
  growth inhibition: -60.5%
[3]
  growth inhibition: -18.8%
[4]
  growth inhibition: 10.8%
[5]
  growth inhibition: -14.2%
[6]
  growth inhibition: -13.5%

## CCCSc1ccc([N+](=O)[O-])cc1[N+](=O)[O-]
[1]
  growth inhibition: 31.8%
[2]
  growth inhibition: -5.6%
[3]
  growth inhibition: 25.2%
[4]
  growth inhibition: 1%
[5]
  growth inhibition: -5.35%
[6]
  growth inhibition: 32.8%

## CC(O)CN1CNC(=S)NC1 (configuration not stated)
[1]
  growth inhibition: -3.8%
[2]
  growth inhibition: -39.3%
[3]
  growth inhibition: -3.55%
[4]
  growth inhibition: 8.75%
[5]
  growth inhibition: -16.2%
[6]
  growth inhibition: -7.25%

## FC(F)(Br)C(F)(Cl)Br (configuration not stated)
[1]
  growth inhibition: 18.6%
[2]
  growth inhibition: 18.8%
[3]
  growth inhibition: 17.6%
[4]
  growth inhibition: 17.4%
[5]
  growth inhibition: 1.5%
[6]
  growth inhibition: 24.7%

## CCCCCCCCCCOc1ccc(OCCCCCCCCC)cc1
[1]
  growth inhibition: 15.5%
[2]
  growth inhibition: -15.8%
[3]
  growth inhibition: 12.9%
[4]
  growth inhibition: -45%
[5]
  growth inhibition: -2.3%
[6]
  growth inhibition: -11.9%

## CN(C)S(=O)(=O)c1nc2nc[nH]c(=O)c2[nH]1
[1]
  growth inhibition: -3.2%
[2]
  growth inhibition: -20.4%
[3]
  growth inhibition: -3.8%
[4]
  growth inhibition: -15.9%
[5]
  growth inhibition: -8.55%
[6]
  growth inhibition: -22.9%

## COc1ccc(C(O)(c2ccccc2C)c2ccccc2OC)cc1 (configuration not stated)
[1]
  growth inhibition: 16.1%
[2]
  growth inhibition: -2.4%
[3]
  growth inhibition: 4.2%
[4]
  growth inhibition: -10.8%
[5]
  growth inhibition: 20.7%
[6]
  growth inhibition: 27.9%

## CC(=O)NC1C(O)CC(OCCCSCCN)(C(=O)O)OC1C(O)C(O)CO (configuration not stated)
[1]
  growth inhibition: -6.25%
[2]
  growth inhibition: -22.6%
[3]
  growth inhibition: -23.1%
[4]
  growth inhibition: 11.3%
[5]
  growth inhibition: -16.8%
[6]
  growth inhibition: -26.5%

## NNC(=O)C1CCC(=O)N1S(=O)(=O)c1ccccc1 (configuration not stated)
[1]
  growth inhibition: -14%
[2]
  growth inhibition: -12.1%
[3]
  growth inhibition: -22%
[4]
  growth inhibition: 8.95%
[5]
  growth inhibition: -2.25%
[6]
  growth inhibition: -25.6%

## Cc1c(C(=O)CC(=O)C(=O)Nc2c(C(C)C)cccc2C(C)C)[n+](=O)c2ccccc2n1[O-]
[1]
  growth inhibition: 35.6%
[2]
  growth inhibition: 39.5%
[3]
  growth inhibition: 22.2%
[4]
  growth inhibition: 40.5%
[5]
  growth inhibition: 29.8%
[6]
  growth inhibition: 36%

## O=C(Nc1ccc(Cl)cc1)OCCSc1nc2ccccc2s1
[1]
  growth inhibition: -6.05%
[2]
  growth inhibition: -30.1%
[3]
  growth inhibition: 21.5%
[4]
  growth inhibition: 9.35%
[5]
  growth inhibition: 4.55%
[6]
  growth inhibition: -3.9%

## O=Cc1cc2ccccc2c2ccccc12
[1]
  growth inhibition: -23.2%
[2]
  growth inhibition: -24%
[3]
  growth inhibition: 5.45%
[4]
  growth inhibition: -16.8%
[5]
  growth inhibition: 0.2%
[6]
  growth inhibition: -4.9%

## CC(=O)Nc1c(Cl)cc2c(c1Cl)Cc1cc(N(C)C)ccc1-2
[1]
  growth inhibition: -13.6%
[2]
  growth inhibition: -0.35%
[3]
  growth inhibition: 0.5%
[4]
  growth inhibition: 6.25%
[5]
  growth inhibition: 1.75%
[6]
  growth inhibition: -9.25%

## Cc1ccc(N=Nc2ccc(C)cc2NC(=O)c2ccc(Cl)cc2Cl)cc1
[1]
  growth inhibition: 9.2%
[2]
  growth inhibition: -9.7%
[3]
  growth inhibition: 9.1%
[4]
  growth inhibition: 4.55%
[5]
  growth inhibition: -1.55%
[6]
  growth inhibition: 18.2%

## COC(=O)/C=C1\C(=O)N(C(C)=O)c2ccccc21
[1]
  growth inhibition: 12.3%
[2]
  growth inhibition: 16.1%
[3]
  growth inhibition: 72.2% (active)
[4]
  growth inhibition: 40.1%
[5]
  growth inhibition: 50.6%
[6]
  growth inhibition: 76.4% (active)

## Oc1cccc2nc3cc(CN4CCOCC4)c(CN4CCOCC4)cc3nc12
[1]
  growth inhibition: 8.35%
[2]
  growth inhibition: -18.4%
[3]
  growth inhibition: -1.05%
[4]
  growth inhibition: 2.7%
[5]
  growth inhibition: -26.1%
[6]
  growth inhibition: -4%

## CC(C)(C)c1ccc(OC(=S)Nc2ccccc2)cc1
[1]
  growth inhibition: -32.8%
[2]
  growth inhibition: -6.25%
[3]
  growth inhibition: -17.4%
[4]
  growth inhibition: -17.2%
[5]
  growth inhibition: -13.6%
[6]
  growth inhibition: 2.5%

## O=C(CCc1cc(O)ccc1O)OCCc1ccccc1
[1]
  growth inhibition: 30.9%
[2]
  growth inhibition: 71.2% (active)
[3]
  growth inhibition: 91.6% (active)
[4]
  growth inhibition: 85.3% (active)
[5]
  growth inhibition: 88.4% (active)
[6]
  growth inhibition: 91.5% (active)

## CCCCCC(=O)OCCN(C)C
[1]
  growth inhibition: -7.15%
[2]
  growth inhibition: -24.2%
[3]
  growth inhibition: -4.45%
[4]
  growth inhibition: 21.1%
[5]
  growth inhibition: -13.5%
[6]
  growth inhibition: 24.9%

## CCCNC(=S)N=Nc1c(O)[nH]c2ccccc12
[1]
  growth inhibition: -46.2%
[2]
  growth inhibition: -55.8%
[3]
  growth inhibition: -25.1%
[4]
  growth inhibition: -31.5%
[5]
  growth inhibition: -22.2%
[6]
  growth inhibition: -11.2%

## O=[N+]([O-])c1ccccc1S(=O)c1ccccc1 (configuration not stated)
[1]
  growth inhibition: -1.65%
[2]
  growth inhibition: -0.15%
[3]
  growth inhibition: -4.3%
[4]
  growth inhibition: 11.2%
[5]
  growth inhibition: -6.5%
[6]
  growth inhibition: -6.25%

## c1ccc(-c2nn(-c3ccccc3)[n+](-c3ccccc3)n2)cc1
[1]
  growth inhibition: 5.4%
[2]
  growth inhibition: 1.15%
[3]
  growth inhibition: 21.9%
[4]
  growth inhibition: 24.1%
[5]
  growth inhibition: 30.7%
[6]
  growth inhibition: 4.35%

## O=C1NC(=O)C(=CN2C(=O)/C(=C/c3ccc([N+](=O)[O-])cc3)SC2=S)C(=O)N1
[1]
  growth inhibition: -0.4%
[2]
  growth inhibition: 33.2%
[3]
  growth inhibition: 40.6%
[4]
  growth inhibition: 20.4%
[5]
  growth inhibition: 20.6%
[6]
  growth inhibition: 21.9%

## Brc1cc2[nH]c(-c3ccccc3)c(Br)c2c(Br)c1Br
[1]
  growth inhibition: 59%
[2]
  growth inhibition: 36.5%
[3]
  growth inhibition: 68.5%
[4]
  growth inhibition: 39.2%
[5]
  growth inhibition: 14.3%
[6]
  growth inhibition: 69%

## CC(C)(C)C1=CC(=O)C(C#N)(C(C)(C)C)C1=O (configuration not stated)
[1]
  growth inhibition: 11.2%
[2]
  growth inhibition: -5.7%
[3]
  growth inhibition: 7.15%
[4]
  growth inhibition: -36%
[5]
  growth inhibition: 1.6%
[6]
  growth inhibition: 6.55%

## CN(/N=C\c1ccc2ccccc2c1)C1=NCCCCN1
[1]
  growth inhibition: -2.05%
[2]
  growth inhibition: -5.45%
[3]
  growth inhibition: -27.6%
[4]
  growth inhibition: -37%
[5]
  growth inhibition: -0.1%
[6]
  growth inhibition: 1.6%

## C/C(=C\c1ccccc1)C(=O)c1c(C)cc(C)cc1C
[1]
  growth inhibition: 26.9%
[2]
  growth inhibition: -2.9%
[3]
  growth inhibition: 11.1%
[4]
  growth inhibition: -0.2%
[5]
  growth inhibition: -5.45%
[6]
  growth inhibition: -11.8%

## CCCCC(=O)N/N=C/c1ccccc1OCC
[1]
  growth inhibition: -7%
[2]
  growth inhibition: 0.05%
[3]
  growth inhibition: 0.6%
[4]
  growth inhibition: -3.3%
[5]
  growth inhibition: -9.9%
[6]
  growth inhibition: -7.6%

## Cc1[nH]c2ccccc2c1C(Cc1ccccc1NC(=O)CCC(=O)O)c1c[nH]c2ccccc12 (configuration not stated)
[1]
  growth inhibition: 9%
[2]
  growth inhibition: -5.05%
[3]
  growth inhibition: -4.5%
[4]
  growth inhibition: -1.5%
[5]
  growth inhibition: -0.9%
[6]
  growth inhibition: 1.05%

## CCCCCCC1OCCC(C)O1 (configuration not stated)
[1]
  growth inhibition: 7.6%
[2]
  growth inhibition: 5.95%
[3]
  growth inhibition: 16.9%
[4]
  growth inhibition: -10.3%
[5]
  growth inhibition: -22.4%
[6]
  growth inhibition: 12.9%

## O=C(O)CCCCC1CCSS1 (configuration not stated)
[1]
  growth inhibition: 32.2%
[2]
  growth inhibition: 15.8%
[3]
  growth inhibition: 46%
[4]
  growth inhibition: 20.1%
[5]
  growth inhibition: 25.5%
[6]
  growth inhibition: 20.9%

## O=P1(O)Oc2ccc3ccccc3c2-c2c(ccc3ccccc23)O1
[1]
  growth inhibition: -0.4%
[2]
  growth inhibition: 30.3%
[3]
  growth inhibition: -6.1%
[4]
  growth inhibition: -16.9%
[5]
  growth inhibition: 19.4%
[6]
  growth inhibition: 15.7%

## NC1=NN(c2ccccc2)C(=O)C1/C(=N\NC(=O)c1cc2ccccc2cc1O)C(=O)Nc1cccc(C(F)(F)F)c1 (configuration not stated)
[1]
  growth inhibition: 47%
[2]
  growth inhibition: 15.7%
[3]
  growth inhibition: -33.5%
[4]
  growth inhibition: 19.9%
[5]
  growth inhibition: 20.5%
[6]
  growth inhibition: 31.4%

## CC(=O)[C@H]1CC[C@@H]2[C@]1(C)CC=C1[C@]23C=C[C@]2(C[C@@H](O)CC[C@]12C)C(C(=O)O)C3C(=O)O (some centres not stated)
[1]
  growth inhibition: 2.35%
[2]
  growth inhibition: -18%
[3]
  growth inhibition: -39.7%
[4]
  growth inhibition: 4.2%
[5]
  growth inhibition: -13.1%
[6]
  growth inhibition: 7.25%

## CCn1c2ccccc2c2cc(N)c(N=Nc3ccc(-c4ccc(N)c(OC)c4)cc3OC)cc21
[1]
  growth inhibition: 31.4%
[2]
  growth inhibition: 0.65%
[3]
  growth inhibition: 27.6%
[4]
  growth inhibition: 28.8%
[5]
  growth inhibition: -4%
[6]
  growth inhibition: 29.8%

## NCCCCCCN1CCN(c2cccc(Cl)c2)CC1
[1]
  growth inhibition: 14.2%
[2]
  growth inhibition: 21.9%
[3]
  growth inhibition: 14.8%
[4]
  growth inhibition: 7.55%
[5]
  growth inhibition: 13.8%
[6]
  growth inhibition: -13.4%

## Oc1cccc(O)c1
[1]
  growth inhibition: 0.8%
[2]
  growth inhibition: -1%
[3]
  growth inhibition: -1.1%
[4]
  growth inhibition: -12.2%
[5]
  growth inhibition: 1.75%
[6]
  growth inhibition: 33.1%
